Here are results for 40 compounds from PubChem BioAssay (NCI).

This is part of a sample that, as a whole, favours compounds with a hit. Of some 83,000 tested, about 20% had one in any assay.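 The endpoint reported here, percent growth, reads 100 for growth as untreated, 0 for no net growth and -100 for all cells dead.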 Unmarked numbers belong to inactive results. Active and inactive are the calls of the source.

The experiment concerns SNB-75 CNS. Kind of experiment: NCI-60 one-dose screen, 48 h (100 = growth as untreated, 0 = no growth, -100 = all killed). Particulars: 10 µM unless noted. As to the method:
Growth inhibition of the SNB-75 human tumor cell line is measured as a screen for anti-cancer activity. Cells are grown in 96 well plates and exposed to the test compound for 48 hours. Compounds are tested at a single concentration, which is 10^-5 M for most compounds. The reported endpoint is percent growth (GI% or GIPRCNT), where numbers from 0 - 100% represent growth inhibition, and numbers from -100% - 0 represent cell death. For example, a value of 40 represents 60% growth inhibition. A value of 0 means no net growth occurred over the course of the experiment. A value of -40 indicates 40% of cells at the beginning of the experiment died by the end of the experiment. A value of -100 means all cells are dead at the end of the experiment.
NCI-60 Human Tumor Cell Lines Screen was performed using the standard one-dose NCI protocol, which is described in more detail at https://dtp.cancer.gov/discovery_development/nci-60/default.htm.
Compounds with GIPRCNT values below 10 were considered active. Activity score was based on GIPRCNT using the following formula: […]
Score is 0 for GIPRCNT values of 100 or above, 50 for GIPRCNT values of 0, and 100 for GIPRCNT values of -100.
Regarding `CCCCNCCC(O)c1cc2ccc(C(F)(F)F)cc2c2cc(C(F)(F)F)ccc12` (stereo not given), the growth is -90.5% (active). As for `COc1cc(C2CC(c3ccc(Nc4ccnc5cc(Cl)ccc45)cc3)=NN2c2ccccc2)cc(OC)c1OC` (stereo not given), the growth was 72.6%. In the case of `O=C(/C=C/c1ccccc1)C(Br)C(Br)c1ccccc1` (stereo not given), the growth is 80.1%. In the case of `CC(C)NC(=O)OCC#CCOC(=O)NC(C)C`, the growth is 89.5%.

On to `CCCCCCCCCCCCCCCC1=NCC[N+]1(CCO)CCO`, for which the growth was 46.9%. As to `Fc1ccc(-c2nnc(N3CCOCC3)c3ccccc23)cc1`, the growth was 101%. Under `Nc1nc(N)c2cc(CNc3ccc(Cl)c(Cl)c3)ccc2n1` stands 40.1%; under `O=C1C(Cl)=C(N/N=c2/[nH][nH]/c(=N/NC3=C(Cl)C(=O)c4ccccc4C3=O)c3ccccc23)C(=O)c2ccccc21`, 63.6%.

For `CN(C)c1ccc(Nc2c3ccccc3nc3ccccc23)cc1`, the growth is 9.38% (active).

Turning to `N[C@@H](CO)C(=O)O`, the growth was 93.3%.

Turning to `CN1CCN(Cc2ccc(NC(=O)c3cncc(C#Cc4cnc5cccnn45)c3)cc2C(F)(F)F)CC1`, the growth is -68.8% (active). In the case of `CCCCCNCCCCCNc1cc(OC)cc2cccnc12`, the growth is 61.7%.

Regarding `Nc1n[nH]c2ccc([C@@H]3Nc4c(F)cc5[nH]ncc5c4[C@H]4C5CCC(C5)[C@@H]34)cc12` (stereo not given in full), the growth was 7.8% (active). For `COc1ccc(CCN2COc3c([C@@H](C)CCC=C(C)C)ccc(C)c3C2)cc1OC`, the growth is 62.8%. With `Fc1ccc2nc(-c3ccc(-c4noc(-c5ccc(Cl)cc5)n4)cc3)[nH]c2c1`, the growth was 110%.

In the case of `Cc1nc2c(-c3cnc(N)nc3)nc(N3CCOCC3)nc2n1C(C)C`, the growth is -38.8% (active). `Cc1nc2ccc(Nc3nc(N4CCOCC4)nc(N4CCN(C)CC4)n3)cc2n1Cc1ccccc1`: the growth was 62.4%. Under `Cc1cc(O)ccc1C1=NN(c2ccc(S(N)(=O)=O)cc2)C(=O)CC1` stands 63%. Take `CCCCCCCCCCCCCC(=S)NCCCC[C@H](NC(=O)OCc1ccccc1)C(=O)Nc1ccccc1`: the growth is 55.4%. On to `CCOC(=O)NNc1cccc(Cl)c1`, for which the growth is 77.2%. As to `O=C(CI)NCCNc1cccc2c(S(=O)(=O)O)cccc12`, the growth was 96.9%. On to `c1ccc(C(CC2=NCCCN2)c2ccccc2)cc1`, for which the growth is 86.2%. In the case of `COc1ccc(Br)c2ccccc12` it was 93.7%.

As to `COc1ccc(NC(=O)C2c3ccccc3C(=O)N(CC(C)C)C2c2cccs2)cc1` (stereo not given), the growth is 92.6%. In the case of `COc1ccc2[nH]c(C(=O)OCc3ccc4cccc(O)c4n3)cc2c1` it was -29.1% (active); in that of `COc1ccc(/C=c2\c(=O)n(-c3ccccc3)c3nn4c(n23)=NNC42CCCCC2)cc1`, 87.7%. In the case of `CC1=C(O)C(=O)C(c2c(C)cc(C)c(Br)c2C)=C(O)C1=O` it was 59.6%; in that of `O=C(O)C1[S][Sb]([CH](C(=O)O)[CH](C(=O)O)[Sb]2[S]C(C(=O)O)C(C(=O)O)[S]2)[S]C1C(=O)O` (stereo not given), 83.8%. In the case of `C#CCNC(=S)N/N=C(\C)c1ccccn1` it was 43.4%; in that of `c1ccc(C2=Nc3ccccc3SC2)cc1`, 77.6%; in that of `Cn1c(=O)c2c3c(oc2c2ccccc21)C(=O)c1ccccc1C3=O`, 64.4%.

For the compound `C/C(=C\C(=N\N=C(N)N)c1ccc(Cl)cc1)c1ccc(Cl)cc1`, the growth was -82.9% (active). On to `CC(C)(C)c1ccc(Cn2c(-c3nonc3N)nc3ccccc32)cc1`, for which the growth was 61.7%. In the case of `CCOc1cccc(/C=N/NC(=O)c2ccc(Nc3ccnc(C(F)(F)F)c3)cc2)c1O` it was 20.6%; in that of `CC(=O)Nc1ccc(Cl)cc1Cl`, 91.2%; in that of `C=CCn1c(C)nc2cc(Nc3nc(Nc4ccc5nc(C)n(CC=C)c5c4)nc4ccccc34)ccc21`, 90.8%.

As for `COc1ccc(/C(=C\c2cc(OC)c(OC)c(OC)c2)C(=O)Nc2nc3ccc(Cl)cc3s2)cc1`, the growth is 89%.

Take `O=C1C=CC(=O)N1c1cccc(N2C(=O)C=CC2=O)c1`: the growth is 96%. As to `C#CC[C@@H]1C[C@]2(C)[C@H]3CC[C@@H]4[C@H]5C(C(=C)C)CC[C@]5(C(=O)NCCCCN)CC[C@@]4(C)[C@]3(C)CC[C@H]2C(C)(C)[C@H]1OC(C)=O` (stereo not given in full), the growth is -97.3% (active).

Turning to `O=C1/C(=C\c2cccn2Cc2ccc(F)cc2)c2ccccc2N1c1c(Cl)cccc1Cl`, the growth was 68.4%.
